Laboratory results: PubChem BioAssay (NCATS)
Records with an inconclusive call do not appear. Active and inactive are the calls of the source. The call rests on the fitted dose curve; in most records, active means well fitted cell-killing curve with a large enough effect; inconclusive means small, poorly fitted or top-dose-only effect, or effect the other way; inactive means flat fitted curve, though single readings scatter.

Columns and labels:
Experiment in all cases: Primary qHTS to identify gynecologic anti-cancer compounds using libraries of approved drugs and bioactive compounds (AID 1345084); further: nearly all actives have a fitted effect of over 55% in size
CAOV3 = conditions: Gynecologic cancer cell panel viability, ATPlite luminescence, 48 h; series mostly up to 57.5 µM
Procedure, shortened: (§1)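 Five-point cytotoxicity, 48 h drug exposure at 37 C, 5% CO2, on cells seeded 16 h beforehand. ATP content read by ATPlite luminescence.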

CASKI = conditions: Gynecologic cancer cell panel viability, ATPlite luminescence, 48 h; series mostly up to 57.5 µM
Procedure, shortened: as §1

Es-2 = conditions: Gynecologic cancer cell panel viability, ATPlite luminescence, 48 h; series mostly up to 57.5 µM
Procedure, shortened: as §1

HeLa = conditions: Gynecologic cancer cell panel viability, ATPlite luminescence, 48 h; series mostly up to 57.5 µM
Procedure, shortened: as §1

Hek293T = conditions: Gynecologic cancer cell panel viability, ATPlite luminescence, 48 h, control line for the selectivity index; series mostly up to 57.5 µM
Procedure, shortened: as §1

JEG-3 = conditions: Gynecologic cancer cell panel viability, ATPlite luminescence, 48 h; series mostly up to 57.5 µM
Procedure, shortened: as §1

OV90 = conditions: Gynecologic cancer cell panel viability, ATPlite luminescence, 48 h; series mostly up to 57.5 µM
Procedure, shortened: as §1

PA-1 = conditions: Gynecologic cancer cell panel viability, ATPlite luminescence, 48 h; series mostly up to 57.5 µM
Procedure, shortened: as §1

SKOV3 = conditions: Gynecologic cancer cell panel viability, ATPlite luminescence, 48 h; series mostly up to 57.5 µM
Procedure, shortened: as §1

Tov-21-G = conditions: Gynecologic cancer cell panel viability, ATPlite luminescence, 48 h; series mostly up to 57.5 µM
Procedure, shortened: as §1

Tov112D = conditions: Gynecologic cancer cell panel viability, ATPlite luminescence, 48 h; series mostly up to 57.5 µM
Procedure, shortened: as §1
On the % scale 0 is the no-effect control and ±100 the full control effect.

CO[C@@H]1CC[C@H](OC[C@]2(COC(=O)c3ccc(C)[nH]3)[C@H](OC(C)=O)CC[C@@]3(C)[C@@H]4CC=C(C)[C@@H](C5=C(O)C(=O)OC5O)[C@]4(C)CC[C@@H]32)O[C@H]1C (some centres not stated)
inactive: Potency (CAOV3) | Potency (CASKI) | Potency (Es-2) | Potency (HeLa) | Potency (Hek293T) | Potency (JEG-3) | Potency (OV90) | Potency (PA-1) | Potency (SKOV3) | Potency (Tov-21-G) | Potency (Tov112D)

COC(=O)C[C@@H]1C(C(=O)O)=CO[C@@H](O[C@@H]2O[C@H](CO)[C@@H](O)[C@H](O)[C@H]2O)/C1=C\COC(=O)/C=C\c1ccccc1
inactive: Potency (CAOV3) | Potency (CASKI) | Potency (Es-2) | Potency (HeLa) | Potency (Hek293T) | Potency (JEG-3) | Potency (OV90) | Potency (PA-1) | Potency (SKOV3) | Potency (Tov-21-G) | Potency (Tov112D)

COc1cc2c(cc1OC)CN(C(=O)[C@@H](NCc1ccncc1)C(C)(C)C)CC2
inactive: Potency (CAOV3) | Potency (CASKI) | Potency (Es-2) | Potency (HeLa) | Potency (Hek293T) | Potency (JEG-3) | Potency (OV90) | Potency (PA-1) | Potency (SKOV3) | Potency (Tov-21-G) | Potency (Tov112D)

COc1cc(/C=C/C(=O)O[C@H]2[C@H](OC(=O)/C=C/c3cc(OC)c(O)c(OC)c3)O[C@H](CO[C@@H]3O[C@H](CO)[C@@H](O)[C@H](O)[C@H]3O)[C@@H](O)[C@@H]2O)ccc1O
inactive: Potency (CAOV3) | Potency (CASKI) | Potency (Es-2) | Potency (HeLa) | Potency (Hek293T) | Potency (JEG-3) | Potency (OV90) | Potency (PA-1) | Potency (SKOV3) | Potency (Tov-21-G) | Potency (Tov112D)

O=C(O)c1ccc(CCCc2ccc(OCCc3ccc(F)cc3)cc2)o1
inactive: Potency (CAOV3) | Potency (CASKI) | Potency (Es-2) | Potency (HeLa) | Potency (Hek293T) | Potency (JEG-3) | Potency (OV90) | Potency (PA-1) | Potency (SKOV3) | Potency (Tov-21-G) | Potency (Tov112D)

COc1cc([C@H]2OC[C@@H]3[C@@H](c4ccc(O[C@@H]5O[C@H](CO)[C@@H](O)[C@H](O)[C@H]5O)c(OC)c4)OC[C@]23O)ccc1O
inactive: Potency (CAOV3) | Potency (CASKI) | Potency (Es-2) | Potency (HeLa) | Potency (Hek293T) | Potency (JEG-3) | Potency (OV90) | Potency (PA-1) | Potency (SKOV3) | Potency (Tov-21-G) | Potency (Tov112D)

CC(C)(C)NCc1cc(Nc2ccnc3cc(Cl)ccc23)c2c(c1O)CCCC2
inactive: activity change, negative = cytotoxicity (CAOV3) -2.51% [at 0.462 µM] | activity change, negative = cytotoxicity (CASKI) 10.8% [at 0.462 µM] | activity change, negative = cytotoxicity (Es-2) 6.55% [at 0.462 µM] | activity change, negative = cytotoxicity (HeLa) 9.09% [at 0.462 µM] | activity change, negative = cytotoxicity (Hek293T) -0.834% [at 0.462 µM] | activity change, negative = cytotoxicity (JEG-3) 2.67% [at 0.462 µM] | activity change, negative = cytotoxicity (OV90) 12.6% [at 0.462 µM] | activity change, negative = cytotoxicity (PA-1) 0.938% [at 0.462 µM] | activity change, negative = cytotoxicity (SKOV3) 4.41% [at 0.462 µM] | activity change, negative = cytotoxicity (Tov-21-G) 8.34% [at 0.462 µM] | activity change, negative = cytotoxicity (Tov112D) 20.2% [at 0.462 µM]

COc1cc(NC(=O)c2ccccn2)ccc1Cl
inactive: Potency (CAOV3) | Potency (CASKI) | Potency (Es-2) | Potency (HeLa) | Potency (Hek293T) | Potency (JEG-3) | Potency (OV90) | Potency (PA-1) | Potency (SKOV3) | Potency (Tov-21-G) | Potency (Tov112D)

COC(=O)C1=CO[C@@H](O[C@@H]2O[C@H](CO)[C@@H](O)[C@H](O)[C@H]2O)[C@@H]2[C@@](C)(O)[C@@H](O)C[C@]12O
inactive: Potency (CAOV3) | Potency (CASKI) | Potency (Es-2) | Potency (HeLa) | Potency (Hek293T) | Potency (JEG-3) | Potency (OV90) | Potency (PA-1) | Potency (SKOV3) | Potency (Tov-21-G) | Potency (Tov112D)

COc1cc(/C=C/C(=O)OC2CC(OC(C)=O)C(OC(C)=O)C3C2CCC2C(=O)OC(c4ccoc4)CC23C)ccc1O[C@@H]1O[C@H](CO)[C@@H](O)[C@H](O)[C@H]1O (some centres not stated)
inactive: Potency (CAOV3) | Potency (CASKI) | Potency (Es-2) | Potency (HeLa) | Potency (Hek293T) | Potency (JEG-3) | Potency (OV90) | Potency (PA-1) | Potency (SKOV3) | Potency (Tov-21-G) | Potency (Tov112D)

CC(c1c[nH]c2ccccc12)C(O)C(=O)O (configuration not stated)
inactive: Potency (CAOV3) | Potency (CASKI) | Potency (Es-2) | Potency (HeLa) | Potency (Hek293T) | Potency (JEG-3) | Potency (OV90) | Potency (PA-1) | Potency (SKOV3) | Potency (Tov-21-G) | Potency (Tov112D)

COc1ncc(-c2ccc3c(Nc4cc(Oc5cc(F)cc(F)c5)cc(C(=O)O)c4)c(S(=O)(=O)NC4CC4)cnc3c2)c(OC)n1
inactive: Potency (CAOV3) | Potency (CASKI) | Potency (Es-2) | Potency (HeLa) | Potency (Hek293T) | Potency (JEG-3) | Potency (OV90) | Potency (PA-1) | Potency (SKOV3) | Potency (Tov-21-G) | Potency (Tov112D)
